Screening results: PubChem, The Scripps Research Institute Molecular Screening Center
OPRM1-OPRD1 inv – mu-delta opioid heterodimer inverse agonism; P35372+P41143; cell-based MOR-DOR heterodimer luminescence; inhibition, % at 9.3 µM; hit rate 0.21% among 340,000; AID 504357; in the data active = inhibition above about 22%, passing the limit was not always enough;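 note: 0% = cells with DMSO and 100% = wells without cells with DMSO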
Target sequence (P35372 whole entry, looked up): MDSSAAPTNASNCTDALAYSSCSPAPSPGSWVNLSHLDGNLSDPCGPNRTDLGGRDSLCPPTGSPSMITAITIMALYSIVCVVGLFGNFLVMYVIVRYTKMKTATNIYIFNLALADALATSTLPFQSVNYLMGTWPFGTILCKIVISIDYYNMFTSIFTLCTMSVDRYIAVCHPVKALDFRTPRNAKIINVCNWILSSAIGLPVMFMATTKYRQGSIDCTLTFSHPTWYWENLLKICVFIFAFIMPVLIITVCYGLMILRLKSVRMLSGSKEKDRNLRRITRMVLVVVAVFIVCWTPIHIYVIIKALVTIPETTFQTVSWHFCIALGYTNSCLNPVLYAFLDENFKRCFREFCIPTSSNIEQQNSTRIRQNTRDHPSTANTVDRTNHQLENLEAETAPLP
Target sequence (P41143 whole entry, looked up): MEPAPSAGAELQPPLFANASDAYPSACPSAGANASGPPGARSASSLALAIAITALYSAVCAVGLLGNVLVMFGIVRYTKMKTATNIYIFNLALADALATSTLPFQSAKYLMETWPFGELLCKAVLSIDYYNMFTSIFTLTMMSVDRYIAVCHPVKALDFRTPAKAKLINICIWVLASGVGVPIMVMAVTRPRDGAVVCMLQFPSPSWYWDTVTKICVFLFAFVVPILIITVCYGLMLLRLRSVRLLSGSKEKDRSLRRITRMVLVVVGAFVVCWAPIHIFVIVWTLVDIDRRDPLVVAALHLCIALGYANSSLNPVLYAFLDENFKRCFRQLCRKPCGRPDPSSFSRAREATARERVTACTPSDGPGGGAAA
HTR5A ag ctr – counter-screen for OPRM1-OPRD1 agonists: human HTR5A agonism | P47898 | HTR5A agonist assay, luminescence, cell-based | activation, % at 9.3 µM | hit rate 0.61% among 340,000 | AID 504692; in the data active = activation mostly above about 9.5%, no sharp cut-off; inactive = mostly below about 7.6%;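 note: 0% = cells with vehicle only and 100% = reference agonist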
HTR5A inv ctr – HTR5A inverse agonism, opioid heterodimer counter-screen | inhibition, % at 9.3 µM | hit rate 0.083% among 340,000 | HTR5A cell line, luminescence | P47898; in the data active = inhibition mostly above about 23%, no sharp cut-off; inactive = mostly below about 18%;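 note: 0% = cells with DMSO and 100% = no-cell wells with DMSO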
OPRM1-OPRD1 ag – OPRM1-OPRD1 heterodimerization agonism; P35372+P41143; cells, luminescence; activation, % at 9.3 µM; hit rate 0.3% among 340,000; AID 504326; in the data active = activation above about 18%;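 note: 0% = vehicle-treated cells and 100% = reference agonist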
* marks the source's active call; other numbers are inactive results. Compounds with a hit are over-represented: about 1.1% of the library has one in this group of screens.

SMILES	OPRM1-OPRD1 inv	HTR5A ag ctr	HTR5A inv ctr	OPRM1-OPRD1 ag
CC(=O)c1cc(-c2ccccc2)n(CC(=O)N2CCCCC2)c1C	0	12*	-38	0
O=C(CC1C(=O)NCCN1Cc1ccccc1C(F)(F)F)NCCN1CCOCC1 (stereo not given)	0	3	16	0
Cc1ccc(Nc2cc(C)nn2-c2nc(C)cc(=O)[nH]2)cc1	55*	-7	-3	-9
COc1ccc(Cc2nc(-c3ccc(-n4cccc4)cc3)no2)cc1OC	-5	11*	-32	1
CCN1CCN(Cc2nc3ccc([N+](=O)[O-])cc3c(=O)n2-c2ccc(OC)cc2OC)CC1	2	3	-11	0
COc1cccc(/C=C(/C(=O)OCC(=O)NCC2CCCO2)c2ccccc2)c1 (stereo not given)	-29	11*	-27	4
O=C(NCCCn1ccnc1)c1ccc(-c2cccc(Cl)c2Cl)o1	3	5	-13	-1
CCOC(=O)/C(=C\c1ccccc1)C(=O)c1cc(C(C)=O)c(Nc2ccccc2)s1	-4	3	-4	1
CCCCn1c(N)c(N(CCOC)C(=O)c2cccc(N3C(=O)c4ccccc4C3=O)c2)c(=O)[nH]c1=O	11	-13	31	-2
CCN(CC)CCn1c(SCC(=O)Nc2ccc3c(c2)CCC3)nc2ccccc2c1=O	4	12*	12	-1
Cc1cccc(NC(=O)C(=O)NCCc2c[nH]c3ccccc23)c1C	4	14*	-9	-1
CS(=O)(=O)N1CCN(c2ccc(NC(=O)c3ccc(-c4ccc(Cl)cc4)o3)cc2)CC1	-55	12*	-39	10
O=C(COC(=O)c1cccs1)Nc1ccc(F)c(F)c1	7	10	-24	-2
COc1ccc(CNc2nc(NCc3ccc(OC)c(OC)c3)n(C(=O)c3cccs3)n2)cc1OC	-8	14*	-22	1
CCN(CC)CCN(C(=O)c1ccc2c(c1)OCCO2)c1nc2ccc(C)cc2s1	-7	4	0	1
CC(=O)c1c(C)n(CC(=O)NCc2ccco2)c2ccccc12	-3	9.8*	9	1
CCCCOc1ccc(CSCCNC(=S)Nc2ccccc2)cc1	-12	14*	-13	2
COc1ccc(CN2C(=O)C(C)Nc3ncnc(N4CCN(c5ccccc5)CC4)c32)cc1 (stereo not given)	50*	-13	42*	-11
O=C(O)c1ccc(NC2=C/C(=N/S(=O)(=O)c3ccccc3)c3ccccc3C2=O)cc1	-144	-3	25	28*
CCCC(=O)Nc1ccc2c(c1)nc(CN1CCN(C(=O)OCC)CC1)n2CC	11	9.8*	-34	-2
CC1=C(C)/C(=N\OS(=O)(=O)c2ccccc2)C=CC1=O	-331	3	19	62*
Cc1ccc(NC(=O)c2ccc(CNS(=O)(=O)c3cccc(C(F)(F)F)c3)cc2)cc1	-2	-2	3	0
Cc1cc(C)c(S(=O)(=O)N2CCCOC2CNC(=O)C(=O)NCCc2c[nH]c3ccccc23)c(C)c1 (stereo not given)	-19	12*	-16	4
O=C(CN(Cc1ccc(Br)cc1)S(=O)(=O)c1ccccc1)NCC1CCCO1 (stereo not given)	17	9	-21	-3
O=C(COC(=O)/C=C/c1cccc([N+](=O)[O-])c1)Nc1cccnc1Cl	5	-2	6	-1
SMILES	OPRM1-OPRD1 inv	HTR5A ag ctr	HTR5A inv ctr	OPRM1-OPRD1 ag
O=C(Nc1ccc(Cl)c(C(F)(F)F)c1)[C@@H]1CC=C[C@@H]2CCN(Cc3ccc(Cl)c(Cl)c3)C(=O)[C@@H]21	-2	9	-25	0
COc1ccc(C2CC(=O)C(C3NCCc4ccccc43)=C(O)C2n2cncn2)cc1 (stereo not given)	-3	11*	-30	1
COc1ccc(CNC(=O)CSc2ncn[nH]2)cc1OC	-3	1	-4	1
COc1ccc(-c2nn(-c3ccccc3)cc2C#N)cc1	-9	14*	-35	2
Cn1c(-c2ccc(-c3ccccc3)cc2)c[nH]c1=S	41*	-10	46*	-7
CC(=O)Nc1ccc(Nc2nc3ccccc3nc2NS(=O)(=O)c2ccccc2)cc1	12	12*	13	-2
Cc1cc(CNC(=O)COc2ccccc2)c2ccccc2n1	3	6	-51	-1
O=C(Nc1nc(-c2cccs2)cs1)c1ccc(Cl)s1	-26	14*	-41	5
COc1cccc(NC(=O)CSCC(=O)O)c1	9	14*	-31	-2
CCCOC(=O)c1ccc(NC(=O)c2cccc(S(=O)(=O)N3CCN(C(C)=O)CC3)c2)cc1	-60	12	-35	7
CCN(CC)S(=O)(=O)c1ccc2c(c1)nc(SCC(=O)NCC1CCCO1)n2CC (stereo not given)	16	0	13	-3
O=C(NCCN1CCCCC1)c1cc(OCC(F)(F)F)ccc1OCC(F)(F)F	-2	10*	-10	0
Cc1ccc(NC(=O)/C=N/OCC(=O)NCc2ccccc2Cl)cc1	10	14*	-40	-2
Nc1cc(S(=O)(=O)C(F)(F)F)ccc1C(=O)O	0	12*	-44	0
COc1cc2c(cc1OC)CN(C1CCCN(Cc3cc(Cl)ccc3O)C1)CC2 (stereo not given)	9	-4	13	-2
COCCN(C(=O)COC(=O)c1cccs1)c1c(N)n(Cc2ccccc2)c(=O)[nH]c1=O	1	-4	-27	0
CCC(C)n1c(=S)[nH]c2ccccc2c1=O (stereo not given)	-11	-1	1	2
CCC(=O)N1CCc2cc(S(=O)(=O)N3CCCC3)ccc21	9	1	-13	-2
Cc1cc(N2CCN(C)CC2)nc2ccc(NC(=S)N3CCCCC3)cc12	17	-5	13	-3
Cc1ccc(-n2nc3c(=O)n(CCCC(=O)NCc4cccc(F)c4)nc(C)c3c2C)cc1	8	0	1	-2
Cc1ccc(CNC(=O)c2nccnc2C(=O)O)cc1	18	6	-21	-4
OC(CNCC1COc2ccccc2O1)COc1ccc(Cl)cc1 (stereo not given)	-28	9.6*	-35	6
Cc1[nH]c2ccc(-c3nnc(SCC(=O)c4ccccc4F)o3)cc2c1C	-12	12*	-3	2
CC1CCCC(NC(=O)CCNC(=O)c2ccc([N+](=O)[O-])cc2)C1C (stereo not given)	3	1	-3	0
Nc1cc(C(F)(F)F)ccc1C(=O)O	4	-4	12	-1
Cc1cc(CNC(=O)COc2ccc(F)cc2)c2ccccc2n1	8	11*	-5	-1
C=CCN1C(=O)/C(=N/n2cnnc2)c2ccccc21	46*	2	-7	-8
CCCCCC(=O)NC(=S)NC1C2CC3CC(C2)CC1C3 (stereo not given)	-6	-3	7	1
O=C1OCCN1C(=O)[C@H]1[C@H](c2ccc(Cl)cc2)C(c2ccccc2)=NN1c1ccccc1	-16	5.5*	-20	3
